The supplement of paper PMC6555819

The sequences below were run on PPARg:RXRa 30nM:10nM, anti-RXR (NR concentration 30 nM, RXRa partner concentration 10 nM) (assay: PBM binding z-score (relative to random genomic background probes); higher = stronger binding; sequences stand for … in GC…GCGATTGACAGCGTAGAATGAAGG).
In short: (§1)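 Probes were double-stranded and carried 34-nt variable regions with direct-repeat seeds, single-nucleotide variants, half-site ablations and random human genomic background sequences, printed on custom Agilent 4×180K protein-binding microarrays. Arrays were incubated 1 h with ligand-free nuclear receptor dimers in PBS pH 7.4, 2% milk, 0.02% Triton X-100, 1 mM DTT, 0.2 mg/mL BSA and 0.4 mg/ml salmon testes DNA. Antibodies against each partner (one per run) detected binding, and scanned fluorescence was regression-normalized. Binding z-scores use the random background probes as reference.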

| Sequence | PBM binding z-score |
| --- | --- |
| CTATGTAGGTTAAGGGGGTCATTCAGTTTGAAAG | 6.08 |
| CCGAGTAGGTTACGAGGGGGCATGCAGTGCGAAT | 0.783 |
| TCGAGCAGGTTACGGGGGCATTCAGGGATGAAGA | 2.24 |
| CTATGTAGGTTAAGGGGGCCATTCAGTTTGAAAG | 4.73 |
| TCGGGTAGGTTACGGGGGCATTCAGGGATGAAGA | 3.74 |
| CTATGTAGGTTAAGGGGGTCTTTCAGTTTGAAAG | 4.5 |
| CTGTGTAGGTTAAGGGGGTCATTCAGTTTGAAAG | 4.23 |
| CTATGTAGATTAAGGGGGTCATTCAGTTTGAAAG | 2.72 |
| CCGAGTAGGTTACGAGGGGGTATTCAGTGCGAAT | 1.22 |
| TCGAGTAGGTTAAGGGGGCATTCAGGGATGAAGA | 3.91 |
| CCGATTAGGTTACGAGGGGGCATTCAGTGCGAAT | 0.437 |
| CTATGTAGGTTAAGCGGGTCATTCAGTTTGAAAG | 2.6 |
| CTATGTAGGTTAAGGGGGTCATGCAGTTTGAAAG | 6.71 |
| CTATGTAGGTTAAGGGGGGCATTCAGTTTGAAAG | 6.02 |
| CTATGTAGGTTAAAGGGGTCATTCAGTTTGAAAG | 7.05 |
| CCGAGTAGGTCACGAGGGGGCATTCAGTGCGAAT | 4.32 |
| TCGAGTAGGTTATGGGGGCATTCAGGGATGAAGA | 2.99 |
| CTGAGTAGGTTACGAGGGGGCATTCAGTGCGAAT | 1.42 |
| TCGAGTAGGTTACGGGGGCATTCCGGGATGAAGA | 2.85 |
| CCGAGTAGGTTAAGAGGGGGCATTCAGTGCGAAT | 0.978 |

| Sequence | PBM binding z-score |
| --- | --- |
| TCGAGTACGTTACGGGGGCATTCAGGGATGAAGA | 1.42 |
| CTATGTAGGTAAAGGGGGTCATTCAGTTTGAAAG | 4.91 |
| CCGAGTAGGTTACGAGGGGGCAGTCAGTGCGAAT | 0.853 |
| CAGAGTAGGTTACGAGGGGGCATTCAGTGCGAAT | 2.05 |
| TCGAGTAGGATACGGGGGCATTCAGGGATGAAGA | 2.22 |
| CCGAGTAGGTTACGAGGAGGCATTCAGTGCGAAT | -0.283 |
| CTATGTAGGTTAAGGGGGTCATTCATTTTGAAAG | 6.27 |
| CCGAGTAGGTTACGAGGGGGCATTCTGTGCGAAT | 0.457 |
| TCGAGTATGTTACGGGGGCATTCAGGGATGAAGA | 2.44 |
| TCGAGTAGGTTACGGGGGCATTCTGGGATGAAGA | 3.42 |
| CTATGAAGGTTAAGGGGGTCATTCAGTTTGAAAG | 3.46 |
| CCGAGTAGGTTACGTGGGGGCATTCAGTGCGAAT | 0.89 |
| CCGAGTAGGTTACGAGGGGGCATTGAGTGCGAAT | 1.03 |
| CCGAGTAGGTTACGAGGGGGCACTCAGTGCGAAT | 1.09 |
| TCGAGTAGGTTACGGGGGCCTTCAGGGATGAAGA | 1.85 |
| TCGAGTAGGTTACGCGGGCATTCAGGGATGAAGA | 1.46 |
| TCGAGTAGGTTACGGGGTCATTCAGGGATGAAGA | 4.18 |
| CTATGTAGGTTCAGGGGGTCATTCAGTTTGAAAG | 3.18 |
| TCGAGTAGGTTACGGGGGCTTTCAGGGATGAAGA | 2.05 |

These sequences were tested on PPARg:RXRa 90nM:30nM, anti-RXR (NR concentration 90 nM, RXRa partner concentration 30 nM) in the same assay as above.
In short: as §1

| Sequence | PBM binding z-score |
| --- | --- |
| CTATGTAGGTTAAGGGGGTCATTCAGTTTGAAAG | 8.01 |
| CCGAGTAGGTTACGAGGGGGCATGCAGTGCGAAT | 2.32 |
| TCGAGCAGGTTACGGGGGCATTCAGGGATGAAGA | 3.46 |
| CTATGTAGGTTAAGGGGGCCATTCAGTTTGAAAG | 6.88 |
| TCGGGTAGGTTACGGGGGCATTCAGGGATGAAGA | 4.7 |
| CTATGTAGGTTAAGGGGGTCTTTCAGTTTGAAAG | 6.8 |
| CTGTGTAGGTTAAGGGGGTCATTCAGTTTGAAAG | 5.78 |
| CTATGTAGATTAAGGGGGTCATTCAGTTTGAAAG | 4.53 |
| CCGAGTAGGTTACGAGGGGGTATTCAGTGCGAAT | 1.9 |
| TCGAGTAGGTTAAGGGGGCATTCAGGGATGAAGA | 5.72 |
| CCGATTAGGTTACGAGGGGGCATTCAGTGCGAAT | 2.32 |
| CTATGTAGGTTAAGCGGGTCATTCAGTTTGAAAG | 4.53 |
| CTATGTAGGTTAAGGGGGTCATGCAGTTTGAAAG | 8.07 |
| CTATGTAGGTTAAGGGGGGCATTCAGTTTGAAAG | 7.7 |
| CTATGTAGGTTAAAGGGGTCATTCAGTTTGAAAG | 8.61 |
| CCGAGTAGGTCACGAGGGGGCATTCAGTGCGAAT | 6.72 |
| TCGAGTAGGTTATGGGGGCATTCAGGGATGAAGA | 4.23 |
| CTGAGTAGGTTACGAGGGGGCATTCAGTGCGAAT | 3.41 |
| TCGAGTAGGTTACGGGGGCATTCCGGGATGAAGA | 4.91 |
| CCGAGTAGGTTAAGAGGGGGCATTCAGTGCGAAT | 2.43 |

| Sequence | PBM binding z-score |
| --- | --- |
| TCGAGTACGTTACGGGGGCATTCAGGGATGAAGA | 1.85 |
| CTATGTAGGTAAAGGGGGTCATTCAGTTTGAAAG | 6.93 |
| CCGAGTAGGTTACGAGGGGGCAGTCAGTGCGAAT | 2.04 |
| CAGAGTAGGTTACGAGGGGGCATTCAGTGCGAAT | 3.3 |
| TCGAGTAGGATACGGGGGCATTCAGGGATGAAGA | 2.53 |
| CCGAGTAGGTTACGAGGAGGCATTCAGTGCGAAT | 0.832 |
| CTATGTAGGTTAAGGGGGTCATTCATTTTGAAAG | 7.77 |
| CCGAGTAGGTTACGAGGGGGCATTCTGTGCGAAT | 2.35 |
| TCGAGTATGTTACGGGGGCATTCAGGGATGAAGA | 3.35 |
| TCGAGTAGGTTACGGGGGCATTCTGGGATGAAGA | 4.95 |
| CTATGAAGGTTAAGGGGGTCATTCAGTTTGAAAG | 5.16 |
| CCGAGTAGGTTACGTGGGGGCATTCAGTGCGAAT | 2.73 |
| CCGAGTAGGTTACGAGGGGGCATTGAGTGCGAAT | 2.58 |
| CCGAGTAGGTTACGAGGGGGCACTCAGTGCGAAT | 2.12 |
| TCGAGTAGGTTACGGGGGCCTTCAGGGATGAAGA | 2.72 |
| TCGAGTAGGTTACGCGGGCATTCAGGGATGAAGA | 1.79 |
| TCGAGTAGGTTACGGGGTCATTCAGGGATGAAGA | 5.91 |
| CTATGTAGGTTCAGGGGGTCATTCAGTTTGAAAG | 5.1 |
| TCGAGTAGGTTACGGGGGCTTTCAGGGATGAAGA | 3.12 |
